# Laboratory results published in the supplement of paper PMC10849652.
# Targets with a hit are over-represented here; the source holds about 8,800 in all. About 0.5% of all pairs of compound and target were hits. A number with no mark means an inactive call.
# Key:
# Assay in all cases: log2 fold change, soluble protein after heating vs DMSO (PISA); higher = thermal stabilisation; K562 lysate, 10 uM; active = over 0.2 and 3.5 SD of the protein, either way, in both replicates (recomputed)
# ibrutinib = compound: C=CC(=O)N1CCC[C@@H](n2nc(-c3ccc(Oc4ccccc4)cc3)c3c(N)ncnc32)C1 [ibrutinib]
# Outline: (§1)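 Log-two fold change in thermal stability relative to solvent controls is reported from duplicates. For each sample, crude K562 extract from dounce-homogenised pellets in PBS pH 7.4 with 1 mM MgCl2, at 1 mg/mL protein, was treated with 10 μM compound for 30 min. Aliquots heated for 3 min across 48°C-58°C were pooled, brought to 0.5% NP-40 at 4°C and cleared at 21,000xg for 90 min. The supernatant was quantified by TMTpro 16plex LC-MS/MS with channel sums equalised.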
# [1] = compound: CC1=C(C=C(C=C1)NC(=O)C2=CC(=CC=C2)C(C)(C)C#N)NC3=CC4=C(C=C3)N=CN(C4=O)C
# Outline: as §1
# barasertib = compound: CCN(CCCOc1ccc2c(Nc3cc(CC(=O)Nc4cccc(F)c4)[nH]n3)ncnc2c1)CCOP(=O)(O)O [barasertib]
# Outline: as §1
# sotrastaurin = compound: CN1CCN(c2nc(C3=C(c4c[nH]c5ccccc45)C(=O)NC3=O)c3ccccc3n2)CC1 [sotrastaurin]
# Outline: as §1
# ralimetinib = compound: CC(C)(C)Cn1c(N)nc2ccc(-c3[nH]c(C(C)(C)C)nc3-c3ccc(F)cc3)nc21 [ralimetinib]
# Outline: as §1
# [2] = compound: CC(C)(O)CC(=O)NCCn1ccc2ncnc(Nc3ccc(Oc4cccc(C(F)(F)F)c4)c(Cl)c3)c21
# Outline: as §1
# [3] = compound: CC(C)C1=C2N=C(C=C(N2N=C1)NCC3=CC=CC=C3)NCCCCCCN
# Outline: as §1
# [4] = compound: CC1=C(C(CC(=O)N1)C2=CC=C(C=C2)C(F)(F)F)C(=O)NC3=C(C=C4C(=C3)C=NN4)F
# Outline: as §1
# [5] = compound: CC1=C(C2=C(C=C1)C(=O)C3=CC=CC=C3N2CCCN)C
# Outline: as §1
# [6] = compound: CC1=C(C=C(C=C1)NC(=O)C2=CC(=CC=C2)N(C)C)NC(=O)C3=CC=C(C=C3)O
# Outline: as §1
# vemurafenib = compound: CCCS(=O)(=O)Nc1ccc(F)c(C(=O)c2c[nH]c3ncc(-c4ccc(Cl)cc4)cc23)c1F [vemurafenib]
# Outline: as §1
# [7] = compound: CC[C@@H]1C(=O)N(C)c2cnc(Nc3ccc(C(=O)NC4CCN(C)CC4)cc3OC)nc2N1C1CCCC1
# Outline: as §1
# [8] = compound: CCn1c(C(=O)N(C2CC2)C2CC2)cc2c3c(ncn3C)c(Nc3cc(C)n(C)n3)nc21
# Outline: as §1
# [9] = compound: CCn1cc(-c2ccnc3[nH]c(-c4cccc(CN(C)C)c4)cc23)c(-c2ccc(NC(=O)N(C)C)cc2)n1
# Outline: as §1
# [10] = compound: CN1CCC(CNc2ccc3ncc(-c4cccc(OC(F)(F)F)c4)n3n2)CC1
# Outline: as §1
# saracatinib = compound: CN1CCN(CCOc2cc(OC3CCOCC3)c3c(Nc4c(Cl)ccc5c4OCO5)ncnc3c2)CC1 [saracatinib]
# Outline: as §1
# [11] = compound: CC(=O)c1cnc2ccc(-c3cc(Cl)c(O)c(Cl)c3)nc2c1N[C@H]1CC[C@H](CN(C)C)CC1
# Outline: as §1
# [12] = compound: CC1=CC=C(C=C1)SC2=C3C=C(SC3=CN=C2)C(=O)N
# Outline: as §1
# [13] = compound: CCCS(=O)(=O)Nc1ccc(F)c(C(=O)c2c[nH]c3ncc(Cl)cc23)c1F
# Outline: as §1
# volasertib = compound: CC[C@@H]1C(=O)N(C)c2cnc(Nc3ccc(C(=O)N[C@H]4CC[C@H](N5CCN(CC6CC6)CC5)CC4)cc3OC)nc2N1C(C)C [volasertib]
# Outline: as §1
# Sequence of UniProt O75582 (O75582 whole entry, looked up): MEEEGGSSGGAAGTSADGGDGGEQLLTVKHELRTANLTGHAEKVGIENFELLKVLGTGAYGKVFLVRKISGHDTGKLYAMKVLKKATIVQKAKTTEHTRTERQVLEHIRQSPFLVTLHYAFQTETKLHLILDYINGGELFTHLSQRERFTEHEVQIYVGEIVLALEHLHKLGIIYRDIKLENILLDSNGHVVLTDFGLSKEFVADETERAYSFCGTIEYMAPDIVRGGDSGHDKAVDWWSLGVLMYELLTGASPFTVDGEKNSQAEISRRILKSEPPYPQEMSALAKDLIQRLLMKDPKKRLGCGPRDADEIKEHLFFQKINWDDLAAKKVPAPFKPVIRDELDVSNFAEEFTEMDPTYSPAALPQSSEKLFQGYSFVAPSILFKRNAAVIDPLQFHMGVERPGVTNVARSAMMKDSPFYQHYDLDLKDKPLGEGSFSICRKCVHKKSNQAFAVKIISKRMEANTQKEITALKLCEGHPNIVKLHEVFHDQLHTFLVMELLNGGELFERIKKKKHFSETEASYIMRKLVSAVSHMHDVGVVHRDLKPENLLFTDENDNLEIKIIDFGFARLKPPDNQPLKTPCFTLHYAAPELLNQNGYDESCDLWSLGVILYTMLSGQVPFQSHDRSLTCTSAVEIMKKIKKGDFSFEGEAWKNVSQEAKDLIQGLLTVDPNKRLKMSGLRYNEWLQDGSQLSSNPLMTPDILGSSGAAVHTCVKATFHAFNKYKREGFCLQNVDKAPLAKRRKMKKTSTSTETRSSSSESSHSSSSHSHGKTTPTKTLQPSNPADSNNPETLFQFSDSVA
# Sequence of UniProt P19793 (P19793 whole entry, looked up): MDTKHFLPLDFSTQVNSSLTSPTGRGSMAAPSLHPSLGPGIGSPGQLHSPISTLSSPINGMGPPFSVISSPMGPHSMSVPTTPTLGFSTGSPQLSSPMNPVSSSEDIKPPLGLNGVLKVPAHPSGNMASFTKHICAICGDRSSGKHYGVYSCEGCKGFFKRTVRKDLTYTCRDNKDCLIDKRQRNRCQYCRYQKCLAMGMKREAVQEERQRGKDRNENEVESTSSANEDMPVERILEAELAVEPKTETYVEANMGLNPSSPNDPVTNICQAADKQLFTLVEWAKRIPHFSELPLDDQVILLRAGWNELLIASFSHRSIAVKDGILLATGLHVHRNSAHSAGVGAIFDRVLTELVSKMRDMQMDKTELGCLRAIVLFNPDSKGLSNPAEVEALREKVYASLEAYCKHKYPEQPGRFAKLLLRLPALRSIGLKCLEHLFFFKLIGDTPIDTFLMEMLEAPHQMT
# Sequence of UniProt Q96K19 (Q96K19 whole entry, looked up): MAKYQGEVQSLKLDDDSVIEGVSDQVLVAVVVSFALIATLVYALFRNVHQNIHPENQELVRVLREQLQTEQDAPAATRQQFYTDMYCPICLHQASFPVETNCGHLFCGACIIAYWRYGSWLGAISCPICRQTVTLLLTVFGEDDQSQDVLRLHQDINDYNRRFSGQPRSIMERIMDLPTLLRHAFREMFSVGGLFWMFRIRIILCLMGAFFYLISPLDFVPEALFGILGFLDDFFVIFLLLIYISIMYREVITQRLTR
# Sequence of UniProt O15027 (O15027 whole entry, looked up): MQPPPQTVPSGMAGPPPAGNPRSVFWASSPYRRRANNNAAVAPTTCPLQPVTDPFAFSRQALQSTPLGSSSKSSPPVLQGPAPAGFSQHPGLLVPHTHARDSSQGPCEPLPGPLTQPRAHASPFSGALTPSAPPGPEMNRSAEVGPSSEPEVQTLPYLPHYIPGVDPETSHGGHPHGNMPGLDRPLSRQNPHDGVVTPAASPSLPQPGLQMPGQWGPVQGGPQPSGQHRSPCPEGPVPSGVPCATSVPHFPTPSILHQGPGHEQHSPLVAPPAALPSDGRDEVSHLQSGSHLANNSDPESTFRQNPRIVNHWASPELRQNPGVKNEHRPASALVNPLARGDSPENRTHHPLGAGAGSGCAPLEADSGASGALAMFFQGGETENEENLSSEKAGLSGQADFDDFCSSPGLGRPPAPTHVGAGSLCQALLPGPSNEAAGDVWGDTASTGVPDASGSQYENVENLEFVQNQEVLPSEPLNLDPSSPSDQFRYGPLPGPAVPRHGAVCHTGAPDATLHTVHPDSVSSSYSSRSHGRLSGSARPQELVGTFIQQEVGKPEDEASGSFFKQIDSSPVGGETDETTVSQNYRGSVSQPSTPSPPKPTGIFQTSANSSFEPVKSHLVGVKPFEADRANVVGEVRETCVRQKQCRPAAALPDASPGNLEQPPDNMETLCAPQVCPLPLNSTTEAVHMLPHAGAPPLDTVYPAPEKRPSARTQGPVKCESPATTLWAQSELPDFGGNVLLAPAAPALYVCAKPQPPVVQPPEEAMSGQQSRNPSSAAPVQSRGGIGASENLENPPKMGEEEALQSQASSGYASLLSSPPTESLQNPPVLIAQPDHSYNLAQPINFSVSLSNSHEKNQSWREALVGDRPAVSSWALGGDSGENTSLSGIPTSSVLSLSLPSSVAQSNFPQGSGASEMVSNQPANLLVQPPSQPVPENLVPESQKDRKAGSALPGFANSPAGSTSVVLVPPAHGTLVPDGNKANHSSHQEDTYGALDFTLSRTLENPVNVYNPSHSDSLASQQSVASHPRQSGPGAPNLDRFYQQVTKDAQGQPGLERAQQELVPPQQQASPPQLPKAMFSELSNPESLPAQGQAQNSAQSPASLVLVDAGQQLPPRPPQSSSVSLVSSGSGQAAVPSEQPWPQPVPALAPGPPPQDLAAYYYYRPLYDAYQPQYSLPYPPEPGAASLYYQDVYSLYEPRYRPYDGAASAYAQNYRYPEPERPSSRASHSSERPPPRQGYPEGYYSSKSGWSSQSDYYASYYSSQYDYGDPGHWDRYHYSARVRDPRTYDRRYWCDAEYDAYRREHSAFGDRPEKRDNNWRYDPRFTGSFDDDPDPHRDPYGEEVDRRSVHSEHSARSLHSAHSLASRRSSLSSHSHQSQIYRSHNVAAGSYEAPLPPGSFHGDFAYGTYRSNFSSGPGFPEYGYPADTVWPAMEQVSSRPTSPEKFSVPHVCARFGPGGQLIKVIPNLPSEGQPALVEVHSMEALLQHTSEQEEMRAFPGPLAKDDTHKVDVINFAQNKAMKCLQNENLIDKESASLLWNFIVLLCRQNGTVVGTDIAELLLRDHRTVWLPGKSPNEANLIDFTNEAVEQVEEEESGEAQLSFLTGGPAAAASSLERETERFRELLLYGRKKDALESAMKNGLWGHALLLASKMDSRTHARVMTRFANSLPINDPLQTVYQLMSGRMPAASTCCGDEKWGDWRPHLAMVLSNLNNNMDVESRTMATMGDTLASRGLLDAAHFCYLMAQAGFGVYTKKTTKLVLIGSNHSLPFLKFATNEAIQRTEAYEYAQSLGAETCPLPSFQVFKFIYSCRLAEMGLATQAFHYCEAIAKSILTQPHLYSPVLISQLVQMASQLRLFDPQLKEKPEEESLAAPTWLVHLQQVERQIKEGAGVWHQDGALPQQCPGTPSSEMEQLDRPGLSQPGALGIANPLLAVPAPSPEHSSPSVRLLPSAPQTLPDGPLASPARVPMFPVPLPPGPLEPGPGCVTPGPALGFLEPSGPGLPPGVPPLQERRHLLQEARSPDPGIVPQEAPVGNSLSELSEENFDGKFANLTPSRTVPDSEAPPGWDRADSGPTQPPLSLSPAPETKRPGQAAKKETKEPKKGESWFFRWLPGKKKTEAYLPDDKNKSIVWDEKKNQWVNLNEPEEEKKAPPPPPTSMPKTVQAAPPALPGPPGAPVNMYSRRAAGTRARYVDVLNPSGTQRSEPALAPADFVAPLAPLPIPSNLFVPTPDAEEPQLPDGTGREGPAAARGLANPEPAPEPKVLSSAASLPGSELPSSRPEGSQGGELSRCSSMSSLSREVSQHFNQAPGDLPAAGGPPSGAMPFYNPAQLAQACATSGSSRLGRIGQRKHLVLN
# Sequence of UniProt O75943 (O75943 whole entry, looked up): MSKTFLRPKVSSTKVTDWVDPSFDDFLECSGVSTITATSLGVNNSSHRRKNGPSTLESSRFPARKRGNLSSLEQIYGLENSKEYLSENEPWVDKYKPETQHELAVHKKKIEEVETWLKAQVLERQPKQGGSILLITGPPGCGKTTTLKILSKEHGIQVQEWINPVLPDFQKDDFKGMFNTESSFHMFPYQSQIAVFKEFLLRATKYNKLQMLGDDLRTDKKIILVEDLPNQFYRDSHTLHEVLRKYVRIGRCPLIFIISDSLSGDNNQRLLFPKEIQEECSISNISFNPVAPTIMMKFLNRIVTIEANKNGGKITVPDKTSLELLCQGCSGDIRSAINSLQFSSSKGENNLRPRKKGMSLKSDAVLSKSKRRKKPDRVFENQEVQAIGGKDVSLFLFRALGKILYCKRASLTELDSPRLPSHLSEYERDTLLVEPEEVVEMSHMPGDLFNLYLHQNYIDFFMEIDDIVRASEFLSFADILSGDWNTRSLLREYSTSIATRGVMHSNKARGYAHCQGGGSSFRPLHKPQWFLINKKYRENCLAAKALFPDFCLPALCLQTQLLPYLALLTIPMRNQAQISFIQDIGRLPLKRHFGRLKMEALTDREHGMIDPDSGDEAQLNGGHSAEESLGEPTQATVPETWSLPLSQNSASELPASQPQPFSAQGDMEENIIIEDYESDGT
# Sequence of UniProt Q99496 (Q99496 whole entry, looked up): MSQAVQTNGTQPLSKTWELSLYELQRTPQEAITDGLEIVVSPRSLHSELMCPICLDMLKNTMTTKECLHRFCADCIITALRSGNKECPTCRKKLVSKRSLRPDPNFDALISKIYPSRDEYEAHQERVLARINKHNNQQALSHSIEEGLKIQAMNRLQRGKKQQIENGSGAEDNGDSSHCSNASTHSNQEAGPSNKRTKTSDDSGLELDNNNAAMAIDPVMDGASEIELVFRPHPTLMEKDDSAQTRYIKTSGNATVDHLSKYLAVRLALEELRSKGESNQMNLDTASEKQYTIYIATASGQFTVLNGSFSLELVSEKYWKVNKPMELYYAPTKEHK
# Sequence of UniProt Q96E14 (Q96E14 whole entry, looked up): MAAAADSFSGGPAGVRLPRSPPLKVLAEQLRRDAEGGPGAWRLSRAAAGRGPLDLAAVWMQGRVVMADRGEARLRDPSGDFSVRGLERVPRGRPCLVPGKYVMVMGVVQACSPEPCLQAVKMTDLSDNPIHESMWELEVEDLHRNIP
Target,log2 fold change (ibrutinib),log2 fold change [1],log2 fold change (barasertib),log2 fold change (sotrastaurin),log2 fold change (ralimetinib),log2 fold change [2],log2 fold change [3],log2 fold change [4],log2 fold change [5],log2 fold change [6],log2 fold change (vemurafenib),log2 fold change [7],log2 fold change [8],log2 fold change [9],log2 fold change [10],log2 fold change (saracatinib),log2 fold change [11],log2 fold change [12],log2 fold change [13],log2 fold change (volasertib)
RLIM (UniProt Q9NVW2),0.014,0.465,0.065,-0.055,,,,,,,,,,,,,,,,
RFWD3 (UniProt Q6PCD5),-0.001,0.087,0.004,-0.017,0.039,-0.059,0.066,0.059,-0.06,-0.007,-0.073,-0.011,-0.062,-0.087,-0.055,-0.036,,,,
RUFY2 isoform 1 (UniProt Q8WXA3),0.068,-0.101,-0.206,0.001,-0.031,0.005,,-0.118,,-0.033,0.01,0.038,-0.026,-0.009,-0.178,,,,,
SCNM1 (UniProt Q9BWG6),,0.06,,-0.023,0.013,0.012,0.062,0.065,-0.189,-0.069,,0.122,0.099,-0.033,-0.005,-0.092,-0.026,-0.221,0.012,0.372 (active)
RNF2 (UniProt Q99496),,-0.048,,-0.002,-0.053,-0.01,0.017,0.009,-0.081,0.024,-0.03,-0.03,0.061,0.557 (active),-0.399 (active),-0.004,,,,
RAD17 (UniProt O75943),0.023,-0.041,0.131,-0.004,0.054,0.041,,0.026,-0.029,0.049,-0.091,0.017,0.07,-0.214,-0.027,0.042,,,,
SEC16A isoform 2 (UniProt O15027),,,,,-0.103,-0.062,,,,0.167,,,-0.204,,,,,,,
RXRA (UniProt P19793),,-0.02,,0.013,-0.033,0.087,0.066,0.059,0.063,-0.036,,,-0.061,-0.359 (active),0.13,-0.093,-0.028,0,-0.121,0.026
RBM4 isoform 3 (UniProt Q9BWF3),,-0.092,,0.074,,,,,,,,,,,,,,,,
RNF170 (UniProt Q96K19),-0.006,,0.189,,,,0.084,0.302,-0.035,,-0.08,,,-0.015,0.09,-0.201,0.107,-0.036,0.02,-0.131
S100A6 (UniProt P06703),,0.04,,-0.033,0.117,0.152,-0.01,,0.793 (active),0.199,0.036,-0.027,-0.094,0.03,-0.139,0.715 (active),-0.082,0.032,0.124,0.048
SELENOK (UniProt Q9Y6D0),0.05,,-0.022,,,,,0.092,-0.164,,-0.034,,,-0.593,0.529 (active),-0.021,-0.134,0.022,-0.004,0.062
RMI2 (UniProt Q96E14),,0.011,,-0.01,-0.061,0.007,-0.032,,0.021,0.039,0.239,-0.109,-0.007,,,-0.008,,,,
RFNG (UniProt Q9Y644),,,,,,,,0.023,,,,,,,,,,,,
RPS6KA5 (UniProt O75582),,-0.441 (active),,0.185,-0.02,-0.055,-0.027,0.011,-0.04,0.004,-0.048,0.059,0.005,-0.116,0.087,-0.071,0.173,0.005,-0.073,-0.182
